MCF10A rerep: DNA re-replication induction in MCF 10a cells; MCF 10A DNA re-replication, Hoechst nuclear intensity, 48 h; Potency, µM (doses to about 46.1 µM), for inactives: at the highest dose activity, positive = re-replication, hits mostly activators; hit rate 2.9% among 350,000; further: potency means the concentration at half of the fitted maximal effect; % of control where 0% means no effect; nearly all actives have a fitted effect of over 50% in size
KB-V1 MDR tox: KB-V1 MDR subline cytotoxicity; KB-V1 MDR cells viability, CellTiter-Glo, 72 h; Potency, µM (doses to about 46.1 µM), actives largely listed as cytotoxic; hit rate 3.4% among 400,000; further: potency means the concentration at half of the fitted maximal effect; on the % scale 0 is the no-effect control and ±100 the full control effect; nearly all actives have a fitted effect of over 60% in size
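Potencies derive from concentration-effect curves fitted to normalized luminescence (CellTiter-Glo) of KB-V1 cells treated for 72 h at 37 degrees C in phenol-red-free DMEM containing 10% FBS.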
IL1B secr inh: inflammasome signaling inhibition, IL-1 beta readout | THP-1 LPS/ATP IL-1B secretion, AlphaLISA, 16 h; active compounds read low | activity change, % at 57.5 µM | hit rate 4.7% among 360,000 | AID 743279; in the data active means activity change below about -50%; inconclusive means mostly about -30% to -49%; further: on the % scale 0 is the no-effect control and ±100 the full control effect
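Secreted IL-1B measured by AlphaLISA bead assay after 16 h compound exposure of THP-1 cells; compounds (final up to 57.5 uM) added 1 h before LPS (250 ng/mL) and ATP (1.25 mM) stimulation; lower signal means less secretion.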
SW480 rerep: induces DNA re-replication in SW480 colon adenocarcinoma cells | SW480 DNA re-replication, Hoechst DNA content imaging, 48 h | Potency, µM (highest dose often 46.1 µM), for the others: at the highest dose re-replication activation, usual class: activators | hit rate 1.8% among 340,000 | AID 624297; further: potency means the concentration at half of the fitted maximal effect; % of control where 0% means no effect; nearly all actives have a fitted effect of over 55% in size
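Hoechst fluorescence of nuclei (405 nm excitation, 500-530 nm emission) measured by plate-scanning imager after 48 hr compound exposure at 37 C; re-replication scored as increased number of nuclei with elevated intensity.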
KB-3-1 cytotox: kills parental KB-3-1 adenocarcinoma cells; KB-3-1 viability, CellTiter-Glo ATP luminescence, 72 h; Potency, µM (top dose mostly 46.1 µM), actives largely listed as cytotoxic; hit rate 1.4% among 400,000; AID 1347075; further: potency means the concentration at half of the fitted maximal effect; on the % scale 0 is the no-effect control and ±100 the full control effect; nearly all actives have a fitted effect of over 60% in size
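Cells are dispensed, compounds pinned in, plates held at 37 °C for 72 h, then CellTiter-Glo is added and luminescence read after 10 minutes. Cell line: parental KB-3-1 in phenol-red-free DMEM, 10% FBS.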
* marks the source's active call; other numbers are inactive results; i = inactive; ? = inconclusive; . = no result shown; ! = not active in a repeat; [ ] = dose if it differs, or a comment. Compounds with a hit are over-represented: about 9.9% of the library has one in this group of screens. Unless noted, the call rests on the fitted dose curve; in most records, active means well fitted curve in the direction sought with a large enough effect; inconclusive means small, poorly fitted or top-dose-only effect, or another doubt; inactive means no such curve, though single readings can be large; an effect the other way counts as inactive or inconclusive.

SMILES | MCF10A rerep | KB-V1 MDR tox | IL1B secr inh | SW480 rerep | KB-3-1 cytotox
COc1ccc(-c2c/c(=N\c3nc(-c4ccccc4)c(C)s3)c3ccccc3o2)cc1O | ? | 5.8µM* | 18 | ? | 5.2µM*
Cc1c(Cl)cccc1Nc1nc(N)nc(CSCCO)n1 | -3% | i | 28 | -7% | i
Cn1c(=O)c([N+](=O)[O-])c(NCc2ccccc2Cl)c2ccccc21 | 4% | i | -79* | -5% | i
Cc1c(CN(C)C)c2c(n1C)C(=O)c1ccc(Br)cc1-2 | 27% | i | . | ? | i
Cc1ccc(N(C(=O)c2snc(C(N)=O)c2N)C(C(=O)NC2CCCC2)c2ccncc2)cc1 (stereo unspecified) | -18% | i | -15 | 1% | i
CCN(CC)CCNC(=O)c1ccc(NC(=O)C2CCN(c3ncnc4sc(C)c(C)c34)CC2)cc1 | ? | i | -8 | 21µM* | i
CCCCn1c(=NC(=O)C(C)(C)Oc2ccc(Cl)cc2)c(C(=O)OCC)cc2c(=O)n3ccccc3nc21 | . | i | . | . | i
NC(=O)c1ccc(NC(=O)COC(=O)CC2Sc3ccccc3NC2=O)cc1 (stereo unspecified) | -2% | ? | 36 | -4% | i
COc1ccc(N(Cc2ccccc2)S(=O)(=O)c2cc(C(=O)O)ccc2Cl)cc1 | 18µM* | i | 31 | -3% | i
Nc1cccc(/C=C2\C=Cc3ccccc32)c1 | . | i | . | . | i
COc1ccc(N2CCC(CNC(=S)Nc3cccc(C)c3)C2)cc1 (stereo unspecified) | -1% | i | -77* | -8% | i
CCOC(=O)N1CCN(Cc2nc3cc(NC(=O)CC)ccc3n2C)CC1 | -12% | i | 12 | -7% | i
Cn1cc([N+](=O)[O-])c(C(=O)Nc2ccc(-c3nc4ccccc4[nH]3)cc2)n1 | 21% | i | -12 | ? | ?
COc1c(OC(C)=O)ccc(/C=C/c2ccc3cccc(OCc4ccccc4)c3n2)c1[N+](=O)[O-] | 7% | ? | -50* | -2% | 16µM*
CCn1c(C(=O)N2CCCC(C(=O)N3CCN(c4ccccc4)CC3)C2)cc2sccc21 (stereo unspecified) | . | i | . | . | i
CC[C@]1(C(=O)OC)[C@H]2C(=O)N(Cc3ccccc3)C(=O)[C@H]2[C@H]2CN=C(SC)N21 | 31% | i | -9 | 3% | i
COc1ccc(C2CC(=O)N(Cc3ccc(F)cc3)c3ccccc3S2)cc1 (stereo unspecified) | . | 15µM* | . | . | ?
COc1ccc(C2C3=C(CC(C)(C)CC3=O)Oc3ncn(Cc4ccccc4)c(=N)c32)cc1 (stereo unspecified) | 16µM* | 3.3µM* | -55* | ? | i
Cn1c(C(=O)NCc2cccc(Cl)c2)cc2oc3ccccc3c21 | . | i | . | . | i
Cc1cc(NC(=O)c2ccc(S(=O)(=O)N(C)C)cc2)no1 | -4% | i | 31 | -5% | i
COc1cc(C2c3cc4c(cc3OC(NCCc3ccccc3)C2C)OCO4)cc(OC)c1OC (stereo unspecified) | 1µM* | 2.9µM* | 41 | 1µM* | 4.1µM*
COc1cccc(CN(C)Cc2cc(=O)oc3c(C)c(C)ccc23)c1 | 13% | i | 14 | -10% | 16µM*
Cc1ccccc1-c1noc(-c2ccc(NCc3ccco3)c([N+](=O)[O-])c2)n1 | . | ? | . | . | i
O=C(NCCCN1CCN(CCCNC(=O)c2cccc(Cl)c2)CC1)c1cccc(Cl)c1 | ? | ? | -57* | 1% | i
CCOC(=O)c1c(NC(=O)c2ccccc2C(=O)O)sc2c1CCCC2 | 14% | i | -9 | -4% | i
SMILES | MCF10A rerep | KB-V1 MDR tox | IL1B secr inh | SW480 rerep | KB-3-1 cytotox
COC(=O)c1cccc(NC(=O)CSc2nc3cccnc3n2C)c1 | 23% | 18µM* | ? | 0% | i
N#Cc1cccnc1N1CCN(C(=O)c2cccc3c2C(=O)c2ccc(-c4ccc(Cl)c(C(F)(F)F)c4)cc2S3(=O)=O)CC1 | -2% | i | 11 | 1% | i
COC(=O)C1NN=C(C(=O)c2ccccc2)C1c1ccccc1 (stereo unspecified) | -70% | 15µM* | -3 | -151% | i
CCC(=O)OCC(=O)N=c1sccn1Cc1ccccc1Cl | 11% | i | -5 | -5% | i
O=C(NCc1cc(Cl)cc(Cl)c1)c1csc([C@@H]2C[C@H](O)[C@@H](CO)O2)n1 | . | i | -4 | . | i
COC(=O)C1=C(C)Nc2nnnn2C1c1ccccc1Cl (stereo unspecified) | 3% | i | 19 | -5% | i
COc1cccc2c1cc1c(=O)n(CC(=O)NCCCN3CCCCC3)nc(C)n12 | 4% | i | 13 | 2% | i
O=C(CCc1c[nH]c2ccccc12)N1CCN(S(=O)(=O)c2ccc(F)cc2)CC1 | 7% | i | -13 | -68% | i
CN(C)CCCNc1oc(/C=C/c2ccccc2)nc1C#N | -1% | i | -22 | -13% | i
O=[N+]([O-])c1ccc(Sc2nnnn2-c2ccccc2)c(Cl)c1 | 4.1µM* | ? | 6 | ? | ?
COc1ccc(-c2c(-c3cc(OC)c(OC)c(OC)c3)noc2C)cn1 | 1.6µM* | 1.6µM*! | 27 | 7.3µM* | 1.6µM*
O=[N+]([O-])c1ccc(N=NN(CCO)CCO)cc1 | 10% | i | 6 | 23µM* | i
Cn1cnc([N+](=O)[O-])c1S(=O)(=O)Oc1ccccc1 | 7.3µM* | ? | -94* | 4.1µM* | ?
Cc1nc2c(C)cccn2c1C(=O)c1ccccc1 | -3% | 26µM* | 0 | -4% | ?
CCC(C)Sc1nc2c(c(=O)[nH]c(=O)n2C)n1Cc1ccc(Cl)cc1 (stereo unspecified) | ? | 9.2µM* | ? | 13% | ?
CN(C)c1ccc(C=Nc2cnc3ccccc3c2)cc1 | . | i | . | . | i
COc1ccc(CN2CCN(C(=O)c3cccc4ccccc34)CC2)cc1Br | 19% | i | -65* | -4% | i
CCCn1c(=O)n(-c2ccccc2)c(=O)c2sc3ccccc3c21 | . | i | . | . | i
Cc1ccc(Nc2nc(N)nc(CN3CCN(Cc4ccc5c(c4)OCO5)CC3)n2)c(C)c1 | 6% | i | -23 | 2% | i
CCOCCCn1c(=N)c(C(=O)NC2CCCCC2)cc2c(=O)n3ccccc3nc21 | . | i | . | . | i
Cc1[nH]c2ccccc2c1/C=N/NC(=O)C1CC1(c1ccccc1)c1ccccc1 (stereo unspecified) | 23µM* | ? | ? | ? | ?

Screening data as filed in PubChem.
